Hits are enriched below; roughly 27% of the tested compounds scored in any of these assays.
CYP2C9 act: activators of human CYP2C9; activation factor at 5 µM; recombinant CYP2C9, luciferin-H conversion, luminescence; active compounds read high; factor 1 = untreated enzyme, 0 = blocked; AID 1024; hit rate 1.4% among 96,000; P11712;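 active = activation factor of 2 or more for CYP2C9 at a 5 µM dose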;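 also: 0 = sulfaphenazole-blocked wells and 1 = vehicle-only wells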
Target sequence (P11712 whole entry, looked up): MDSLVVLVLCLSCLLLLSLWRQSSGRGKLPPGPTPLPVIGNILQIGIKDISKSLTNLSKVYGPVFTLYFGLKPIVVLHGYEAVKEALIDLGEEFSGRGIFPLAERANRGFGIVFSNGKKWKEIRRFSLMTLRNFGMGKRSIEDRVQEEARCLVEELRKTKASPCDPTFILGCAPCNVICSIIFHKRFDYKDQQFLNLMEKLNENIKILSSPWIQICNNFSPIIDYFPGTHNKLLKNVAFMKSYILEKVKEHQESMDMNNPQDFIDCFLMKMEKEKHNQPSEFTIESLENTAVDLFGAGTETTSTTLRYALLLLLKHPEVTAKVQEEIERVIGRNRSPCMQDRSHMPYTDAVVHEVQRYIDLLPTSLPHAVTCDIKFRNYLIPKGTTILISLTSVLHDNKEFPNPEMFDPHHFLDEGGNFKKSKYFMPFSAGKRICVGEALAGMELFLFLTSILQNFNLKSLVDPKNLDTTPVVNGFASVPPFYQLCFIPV
CYP2C19 inh: human CYP2C19 inhibition; P33261; CYP2C19 Supersomes, luciferin-H EGE luminescence, 30 min; inhibition, % at 5 µM; hit rate 21% among 96,000;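 active = CYP2C19 inhibition above a set limit at 5 µM in the primary screen, cut at about 50% in these data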;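 also: plate controls were negative control wells for no effect and 2.5 mM tranylcypromine positive control for full effect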
sEH act: increases human soluble epoxide hydrolase activity. purified human sEH enzymatic activity, activator screen. P34913. hit rate 0.04% among 91,000. activation, % at 2 µM; in the data active = activation above about 37%
sEH inh: soluble epoxide hydrolase (human) inhibition | recombinant human sEH enzymatic activity assay | inhibition, % at 2 µM | hit rate 0.34% among 91,000; in the data active = inhibition above about 80%
CYP2C19 act: activators of human cytochrome P450 2C19 | P33261 | activation factor at 5 µM | 96,000 tested, under 10 active | recombinant CYP2C19, luciferin-H EGE luminescence; active compounds read high; 0 = fully inhibited enzyme, 1 = untreated enzyme;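 active = activation factor of at least 2 at 5 µM in the primary screen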;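 also: 0 = wells with 2.5 mM tranylcypromine and 1 = vehicle-only wells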
CYP2C9 inh: inhibitors of human CYP2C9. CYP2C9 Supersomes, luciferin-H conversion, luminescence. hit rate 20% among 96,000. inhibition, % at 5 µM. AID 777;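 active = blocking of liver enzyme CYP2C9 beyond about 50% at 5 µM, limit read from the data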
An asterisk follows results filed as active; . = no result shown.

SMILES | CYP2C9 act | CYP2C19 inh | sEH act | sEH inh | CYP2C19 act | CYP2C9 inh
O=C(CSc1nccn1-c1ccc(Cl)cc1)Nc1ccc2c(c1)OCO2 | 0.5 | 69* | -9 | 9 | 0.3 | 54*
O=C(Nc1ccc2c(c1)OCCO2)c1ccc(Cl)c(S(=O)(=O)N2CCOCC2)c1 | 0.6 | 63* | -79 | 79 | 0.4 | 41
CCc1cc(C(=O)O)c(NC(=O)C(c2ccccc2)c2ccccc2)s1 | 0 | 3 | -15 | 15 | 1 | 97*
COc1ccc(/C=N/NC(=O)CCc2c(C)n[nH]c2C)cc1OC | 0.8 | 0 | -9 | 10 | 1 | 18
C=CCn1c(Cc2c[nH]c3ccccc23)n[nH]c1=S | 0.7 | 62* | -18 | 17 | 0.4 | 32
CS(=O)(=O)N(CCc1ccccc1)CC(=O)N1CCCCC1 | 1.1 | 7 | 4 | -9 | 0.9 | -10
O=S(=O)(c1ccccc1)N(Cc1nc(-c2ccccc2)no1)C1CCCCC1 | 0.1 | 50* | -10 | 9 | 0.5 | 93*
COc1ccc(-c2nc3ccccc3c(=O)n2CCCn2ccnc2)cc1 | 0.8 | 45 | . | . | 0.5 | 25
CS(=O)(=O)N(CC(=O)Nc1ccccc1C(=O)NCCc1ccccc1)c1ccc2c(c1)OCCO2 | 0.1 | 87* | -2 | 3 | 0.1 | 94*
Cc1coc2c(C)c3oc(=O)c4c(c3cc12)CCCC4 | 0.5 | 42 | . | . | 0.6 | 47
COc1ccc(OC)c(-n2nnnc2SCC(=O)Nc2ccc(C(=O)N3CCCCC3)cc2)c1 | 0.3 | 78* | -50 | 50 | 0.2 | 67*
O=C(c1ccco1)N1CCN(S(=O)(=O)c2ccc(Oc3ccccc3)cc2)CC1 | 0.2 | 54* | 13 | -16 | 0.5 | 84*
Cc1ccc(C2C(C#N)=C(N)Oc3n[nH]c(-c4ccccc4)c32)o1 (stereo unspecified) | 0.7 | 31 | 13 | -11 | 0.7 | 26
Nc1ncc(Br)cc1S(=O)(=O)NCCC(=O)N1CCN(c2ncccn2)CC1 | 0.6 | 60* | -2 | 2 | 0.4 | 41
N=c1c2c(-c3ccccc3)c(-c3ccccc3)oc2ncn1CCN1CCOCC1 | 0.6 | 40 | -2 | 5 | 0.6 | 42
Cc1cnc(C(=O)Nc2ccccc2-c2nnn(CC(=O)NC3CCCC3)n2)cn1 | 0.8 | -13 | -8 | 9 | 1.1 | 25
Cc1cc(C)cc(C(=O)N2CCCCCC2)c1 | 1.4 | 28 | -3 | 6 | 0.7 | -38
COc1ccc(C(=O)Nc2ccccc2-c2nnn(CC(=O)NCc3ccco3)n2)cc1 | 0.3 | 31 | 4 | -4 | 0.7 | 75*
C=CCNC(=S)NNC(=O)C(CCC(C)C)CC(C)(C)O (stereo unspecified) | 1.1 | -7 | -7 | 10 | 1.1 | -6
O=C(c1c(F)cccc1F)N(Cc1ccccn1)C1CCCC1 | 0.9 | 10 | -6 | 1 | 0.9 | 12
O=S(=O)(CCc1nc2ccccc2s1)c1ccc2ccccc2c1 | 1.8 | 12 | 12 | -10 | 0.9 | -83
COc1ccccc1N1CSC2=C(C#N)C(c3ccc(SC)cc3)CC(=O)N2C1 (stereo unspecified) | 0.1 | 34 | -12 | 12 | 0.7 | 88*
O=C1Nc2ccccc2C12OCC(COc1ccc(Cl)cc1)O2 (stereo unspecified) | 0.8 | 84* | 2 | 0 | 0.2 | 20
O=C(NC1CC2CCC1C2)C1CCN(S(=O)(=O)c2ccc(-c3nn[nH]n3)cc2)CC1 (stereo unspecified) | 0.1 | -17 | -11 | 11 | 1.2 | 87*
O=C(Nc1nnc(C2CC2)s1)C1Cc2ccccc2CN1S(=O)(=O)c1cccs1 (stereo unspecified) | 0.3 | 100* | 2 | -2 | 0 | 67*
SMILES | CYP2C9 act | CYP2C19 inh | sEH act | sEH inh | CYP2C19 act | CYP2C9 inh
Brc1ccccc1C1=Nn2c(nnc2-c2ccccc2)SC1 | 0.4 | 90* | -15 | 14 | 0.1 | 62*
COc1ccc(N2CCN(c3nc4ccccc4nc3NS(=O)(=O)c3ccccc3)CC2)cc1 | 0 | 53* | 4 | -6 | 0.5 | 98*
CCC(C)NS(=O)(=O)c1ccc(NC(=O)c2c(-c3ccccc3)noc2C)cc1 (stereo unspecified) | 0.4 | 86* | 16 | -19 | 0.1 | 62*
Cc1[nH]n(C(C)(C)C)c(=O)c1Sc1ccccc1 | 0.8 | 18 | 3 | -4 | 0.8 | 22
Cn1c(=O)[nH]c(=O)c2[nH]c(CN3CCN(C(=O)c4ccco4)CC3)nc21 | 1 | -7 | -1 | 2 | 1.1 | 5
CC1CCCC(C)N1C(=O)CSc1nc2ccccc2s1 (stereo unspecified) | 0.4 | 86* | -2 | 2 | 0.1 | 61*
Cc1ccc(CSc2nc3c(c(N(C)C)n2)CCCC3)cc1 | 0.4 | 93* | 5 | -3 | 0.1 | 56*
NC(=O)C1(N2CCCCC2)CCN(C2CC(=O)NC2=O)CC1 (stereo unspecified) | . | . | 14 | -10 | . | .
Cc1ccc(C(=O)N2CCN(c3ccccc3)CC2)cc1C | 1.5 | 69* | . | . | 0.3 | -47
COc1ccccc1NC(=O)CSc1nnc(-c2ccccn2)n1Cc1ccco1 | 0.2 | 38 | -5 | 6 | 0.6 | 77*
O=C(NCc1ccc(F)cc1)C(Cc1ccccc1)NS(=O)(=O)c1cccs1 (stereo unspecified) | 0.5 | 89* | -7 | 8 | 0.1 | 50*
CC(C)C(C(=O)Nc1ccc(N2CCOCC2)cc1)N1C(=O)c2ccccc2C1=O (stereo unspecified) | 0.8 | 23 | . | . | 0.8 | 16
CO/N=C/NC(=O)NOCc1ccc(Cl)cc1Cl | 0.9 | 52* | -6 | 7 | 0.5 | 14
COc1ccc(-c2ccnc3nc(N4CCOCC4)nn23)cc1 | 0.7 | 17 | -3 | 8 | 0.8 | 31
COc1ccccc1NC(=O)CCN1CCN(CCC(=O)Nc2ccccc2OC)CC1 | 0.8 | 22 | . | . | 0.8 | 16
CCOCCCNC(=O)C(NC(=O)C1CCC(=O)N1)c1ccc(C)cc1 (stereo unspecified) | 1.1 | -24 | 4 | -4 | 1.2 | -11
O=S1(=O)c2ccccc2N=NN1Cc1ccc(Cl)cc1 | 0.3 | 83* | -16 | 17 | 0.2 | 68*
CCCCN(CC)CCCNC(=O)C1c2ccccc2C(=O)N(C)C1c1cn(C)c2ccccc12 (stereo unspecified) | 0.8 | 9 | 14 | -15 | 0.9 | 24
O=C(CN1CCCC1)N1c2ccccc2Sc2ccc(C(F)(F)F)cc21 | . | . | -3 | 8 | . | .
C=CCN1CC(c2nc3ccccc3n2Cc2ccccc2)CC1=O (stereo unspecified) | 1 | 4 | . | . | 1 | 2
O=C(NCC(=O)N(Cc1cccs1)C(C(=O)NC1CCCCC1)c1ccncc1)c1ccco1 (stereo unspecified) | . | . | 0 | 3 | . | .
COc1ccccc1C(=O)N/C(=C\c1ccc(Br)cc1)C(=O)NCCO | 0.9 | 13 | -10 | 8 | 0.9 | 11
COC(=O)C1=C(C)N(C)C(C)=C(C(=O)OC)C1c1ccc(Cl)cc1 | 0.4 | 28 | -8 | 7 | 0.7 | 58*
CCCCN(CC(=O)Nc1c(C)cccc1CC)C(=O)SCC | 0.5 | 71* | 9 | -5 | 0.3 | 49
CNc1ccccc1C(C)(C)c1cc(-c2ccco2)n[nH]1 | 0.7 | 54* | -9 | 8 | 0.5 | 25
O=C(NC1CC1)C1CCN(Cc2cnn(-c3ccccc3)c2-n2cccc2)CC1 | 0.9 | 9 | -10 | 9 | 0.9 | 8
CC(=O)Nc1ccc(S(=O)(=O)NC2=C(N3CCN(c4ccc(F)cc4)CC3)C(=O)c3ccccc3C2=O)cc1 | 0.4 | 26 | -4 | 7 | 0.7 | 61*
Cn1c(SCC(N)=O)nnc1C1CCN(S(=O)(=O)c2ccccc2C(F)(F)F)CC1 | 2* | -5 | -13 | 13 | 1 | -103
Cn1c(SCC(=O)NCc2ccccc2)nnc1C1CC1 | 1.1 | 1 | 2 | -2 | 1 | -8

Screening results (PubChem)
